According to PubChem BioAssay AID1259415 (National Center for Advancing Translational Sciences (NCATS), 2018):
Among all 410,000 compounds or so, about 18,000 (4.4%) were called active. Inconclusive results (about 7%) are left out. The entries come from a sample that favours actives as a whole. A number with no mark means an inactive call. Rule as the data show it: active = activity change below about -60%; inconclusive = no clear call, values can overlap the other calls; inactive = above about -39%.

Experiment: qHTS Assay for inhibitors of the human cytomegalovirus (HCMV)
Conditions: HFF cells, HCMV-luciferase reporter, 72 h; at 57.5 µM; stronger effect = lower value
Text: NCGC Assay Overview: Infection with human cytomegalovirus (HCMV) continues to pose significant threats for pregnant women and immunocompromised hosts. HCMV causes serious morbidity and mortality in transplant recipients, and congenital HCMV is the leading infectious cause of mental retardation and deafness in children. In the 1990s, the annual costs associated with the disease burden of congenital CMV were estimated at around $2 billion. A HCMV vaccine is not available yet and HCMV therapies result in intolerable side effects and emergence of drug resistant viruses. […] Towards this goal we have developed and characterized a luciferase HCMV reporter that was initially used in 96 well plates and then optimized to 1536-well plates for utilization in screening of the MLSMR collection, the NGCG diversity collection and the NCGC Pharmaceutical Collection of approved and investigational drugs.
NCGC Assay Protocol Summary:
This is a cell-based assay for HCMV inhibition in HFFs cells. The screening used 2 compound doses and the HCMV-luciferase at MOI of 1 PFU/cell. Cells were treated and infected with HCMV. At 72 h post infection cell lysates were collected and luciferase activity was determined using the Glomax-Multi + Detection System (Promega, Madison, WI). Data were normalized to the controls for basal activity (buffer only) and known HCMV inhibitors Salinmoycin.
1536-well assay protocol for the assay:
(1) Add 3 ul CMV/HFF cell culture. 1000 cells/well in DMEM nirmal media.
(2) Incubate 16 hr at 37C.
(3) Add 23 nl control compound, 10uM of Salinomycin.
(4) Add 23 nl compounds in DMSO solution.
(5) Add 3 ul CMV suspension. Final 1 puf/ul, Virus stock 2000pfu/ul
(6) Incubate 72 hrs at 37C.
(7) Add 4 ul OneGlo Luc Reagent.
(8) Incubate 5 min at room temperature.
% is scaled to controls: 0 for no effect and ±100 for the full control effect.

For `Cc1ccc(S(=O)(=O)Nc2ccc(F)c(S(=O)(=O)N3CCOCC3)c2)cc1`, which activity change, negative = inhibition is on record?
Its activity change, negative = inhibition is 11.9%.

Which activity change, negative = inhibition does the source give for `COc1ccc(NC(=O)CSc2nc3ncccc3[nH]2)c(OC)c1` here?
Its activity change, negative = inhibition is 9.48%.

For `CC1CCCCC1NC(=O)COC(=O)Cc1ccc(Cl)cc1` (configuration not stated), which activity change, negative = inhibition is on record?
The activity change, negative = inhibition was 26.8%.

With `CCC(=O)N1CCc2cc(S(=O)(=O)NCCC(=O)Nc3cccc(C)c3C)ccc21` as the compound, how does the activity change, negative = inhibition read?
Its activity change, negative = inhibition is 4.12%.

With `CCCCC(O)(CCCC)C(=O)NN(C(=O)CCl)c1ccccc1` as the compound, how does the activity change, negative = inhibition read?
Its activity change, negative = inhibition is -94.6% (active).

With `CC(C)=N/N=C1/NC(=O)C(Cc2ccccc2)S1` (configuration not stated) as the compound, how does the activity change, negative = inhibition read?
Its activity change, negative = inhibition is 29.3%.

Which activity change, negative = inhibition does the source give for `CN(CC(=O)Nc1ccc(C(N)=O)cc1)S(=O)(=O)c1ccc2c(c1)OCCO2` here?
Its activity change, negative = inhibition is 21.6%.

With `Cn1c(/C(C#N)=C2/CCCCCN2)nc2ccccc21` as the compound, how does the activity change, negative = inhibition read?
Its activity change, negative = inhibition is -40%.

For `O=C(Cn1c(=O)n(CC2CS2)c2ccccc21)N1CCCCC1` (configuration not stated), which activity change, negative = inhibition is on record?
Its activity change, negative = inhibition is -89.4% (active).

For `O=C1C=C[C@]23OCCC[C@@]2(CCCO)CCCC3=C1`, which activity change, negative = inhibition is on record?
Its activity change, negative = inhibition is -2.29%.

For `Cc1nn(-c2ccc(N3CCCCC3)nn2)c(C)c1CCC(=O)NCc1ccc(F)cc1`, which activity change, negative = inhibition is on record?
The activity change, negative = inhibition was -11.9%.

Which activity change, negative = inhibition does the source give for `CCOC(=O)c1c(-c2cccc(C)c2)csc1NC(=O)c1c(-c2ccccc2)noc1C` here?
The activity change, negative = inhibition was -94% (active).

Which activity change, negative = inhibition does the source give for `Cc1ccc(C)c(NC(=O)CSC2=Nc3ccccc3N=C(c3ccc(F)cc3)C2)c1` here?
Its activity change, negative = inhibition is 22.5%.

With `COc1ccc(CN2C(=O)C(NC(=O)c3cccc(C)c3)(C(F)(F)F)N=C2c2ccccc2)cc1` (configuration not stated) as the compound, how does the activity change, negative = inhibition read?
The activity change, negative = inhibition was -8.44%.

For `O=S(=O)(c1ccc(Cl)cc1)c1nnn2c1nc(NC1CCCC1)c1sccc12`, which activity change, negative = inhibition is on record?
The activity change, negative = inhibition was 21.2%.

With `c1ccc2c(CSCc3nc4ccccc4[nH]3)cccc2c1` as the compound, how does the activity change, negative = inhibition read?
Its activity change, negative = inhibition is -92.5% (active).

Which activity change, negative = inhibition does the source give for `Cn1c(=O)cc(OCC(=O)N2CCN(c3ccccc3)CC2)c2ccccc21` here?
The activity change, negative = inhibition was 0.385%.

With `COc1cc(OC)c(NC(=O)Cc2ccc(-n3c(C)nc4cccnc43)cc2)cc1Cl` as the compound, how does the activity change, negative = inhibition read?
Its activity change, negative = inhibition is 0%.

Which activity change, negative = inhibition does the source give for `O=C(COc1ccccc1Cl)Nc1ccccc1C(=O)NC1CC1` here?
The activity change, negative = inhibition was -2.06%.

With `COc1ccc(-c2nnc(SCC(=O)Nc3ccc(C(C)C)cc3)nc2-c2ccc(OC)c(OC)c2)cc1OC` as the compound, how does the activity change, negative = inhibition read?
The activity change, negative = inhibition was 2%.

With `COC(=O)[C@@]1(Cc2ccc(F)cc2)[C@H]2c3cc(C(=O)N4CCCC4)n(C[C@H](O)CO)c3C[C@H]2CN1C(=O)c1ccccc1` as the compound, how does the activity change, negative = inhibition read?
The activity change, negative = inhibition was 5.98%.

Which activity change, negative = inhibition does the source give for `Cc1cccc2c1-c1sc(C(=O)Nc3ccc(F)cc3F)cc1CO2` here?
Its activity change, negative = inhibition is -12.8%.

Which activity change, negative = inhibition does the source give for `CC(=O)NC(CC(=O)Nc1ccc(S(=O)(=O)N2CCOCC2)cc1)c1ccccc1` (configuration not stated) here?
Its activity change, negative = inhibition is 0%.

For `Cc1ccc2c(c1)c1ncnc(N3CCc4ccccc4C3)c1n2C`, which activity change, negative = inhibition is on record?
Its activity change, negative = inhibition is 110%.

Which activity change, negative = inhibition does the source give for `CCOc1cc(C2C(C(=O)OC)=C(C)NC3=C2C(=O)c2ccccc23)ccc1O` (configuration not stated) here?
Its activity change, negative = inhibition is -8.78%.

Which activity change, negative = inhibition does the source give for `Cc1ccc(C(=O)Nc2c(C(=O)NC(C)(C)C)oc3ccccc23)cc1` here?
The activity change, negative = inhibition was -18.8%.

Which activity change, negative = inhibition does the source give for `COc1cc(C(=O)NNC(=O)c2ccc(S(=O)(=O)N3CCCCC3)cc2)cc(OC)c1OC` here?
The activity change, negative = inhibition was 41.5%.

For `COC(=O)[C@H]1[C@H](CO)[C@H]2Cn3c(cccc3=O)[C@H]2N1CC1CC1`, which activity change, negative = inhibition is on record?
The activity change, negative = inhibition was 3.17%.

For `CCn1cc(C(=O)N2CC=C(c3ccccc3)CC2)c(=O)c2ccc(C)nc21`, which activity change, negative = inhibition is on record?
The activity change, negative = inhibition was -108% (active).

Which activity change, negative = inhibition does the source give for `CN(CC(=O)Nc1cccc(C(F)(F)F)c1)S(=O)(=O)c1cccs1` here?
The activity change, negative = inhibition was 20.2%.

Which activity change, negative = inhibition does the source give for `COc1ccccc1Oc1ccc(S(=O)(=O)Nc2cccnc2)cc1` here?
Its activity change, negative = inhibition is -79.4% (active).

For `CSc1ncccc1C(=O)NCC(c1ccco1)N1CCCCC1` (configuration not stated), which activity change, negative = inhibition is on record?
Its activity change, negative = inhibition is -4.3%.

With `CCC(=O)N1CCc2cc(Br)cc(S(=O)(=O)CCC(=O)NCCc3ccc(OC)c(OC)c3)c21` as the compound, how does the activity change, negative = inhibition read?
The activity change, negative = inhibition was 7.78%.

With `Cc1sc2ncnc(N3CCC(C(=O)Nc4ccc(F)cc4Cl)CC3)c2c1C` as the compound, how does the activity change, negative = inhibition read?
The activity change, negative = inhibition was -21.6%.

Which activity change, negative = inhibition does the source give for `N#C/C(=C(\O)C(F)(F)F)c1nnc2n1CCCCC2` here?
The activity change, negative = inhibition was -0.374%.

With `COCCn1c(C)cc(C2=NNC(=Nc3ccc(F)cc3)SC2)c1C` as the compound, how does the activity change, negative = inhibition read?
Its activity change, negative = inhibition is -107% (active).

With `O=S(=O)(c1ccc(C2CCCCC2)cc1)N1CCN(c2ccc(Cl)c(Cl)c2)CC1` as the compound, how does the activity change, negative = inhibition read?
Its activity change, negative = inhibition is 9.35%.

For `COc1ccc(Cn2ccn(CC(=O)Nc3cc(C)ccc3C)c(=O)c2=O)cc1`, which activity change, negative = inhibition is on record?
Its activity change, negative = inhibition is 15.8%.

With `Cc1ccc(C(=O)N/C(=C/c2cccs2)C(=O)N2CCCCC2)cc1` as the compound, how does the activity change, negative = inhibition read?
Its activity change, negative = inhibition is -25.9%.

For `CCC1=Nc2cc(C(=O)NCC(C)c3ccccc3)ccc2Sc2ccc(C)cc21` (configuration not stated), which activity change, negative = inhibition is on record?
Its activity change, negative = inhibition is -7.44%.

For `CNS(=O)(=O)c1ccc(C(=O)NCC(=O)NCCc2ccc3c(c2)OCCO3)cc1`, which activity change, negative = inhibition is on record?
Its activity change, negative = inhibition is -5.01%.

Which activity change, negative = inhibition does the source give for `CC[C@]12c3[nH]c4ccc(OC)cc4c3CCN1C(=O)C(CC(=O)NCCN1CCOCC1)C[C@@H]2C(=O)N1CCN(C(=O)C2CC2)CC1` (some centres not stated) here?
The activity change, negative = inhibition was 3.72%.

With `CCOC(=O)C1C(=O)NCC1c1ccccc1` (configuration not stated) as the compound, how does the activity change, negative = inhibition read?
Its activity change, negative = inhibition is 25.9%.

With `COc1ccc(Cn2ccc3nc(C)c(C(=O)Nc4ccc(C)c(F)c4)cc3c2=O)cc1` as the compound, how does the activity change, negative = inhibition read?
Its activity change, negative = inhibition is 0.318%.

Which activity change, negative = inhibition does the source give for `N#C/C(=C\c1ccccc1F)c1nc2ccccc2c(=O)[nH]1` here?
Its activity change, negative = inhibition is -22.3%.

Which activity change, negative = inhibition does the source give for `CCC[C@H]1[C@H](NCC2CCCCC2)CC[C@@]23CCCN2C(=O)CCC[C@@H]13` here?
The activity change, negative = inhibition was -6.34%.

Which activity change, negative = inhibition does the source give for `COc1cc(OC)c(OC)cc1/C=C/c1nc2ccccc2c(=O)n1-c1ccc(Br)c(C)c1` here?
Its activity change, negative = inhibition is 3.49%.

With `COC(=O)c1ccccc1NC(=O)c1ccc(COc2ccccc2Cl)o1` as the compound, how does the activity change, negative = inhibition read?
Its activity change, negative = inhibition is 14.7%.

Which activity change, negative = inhibition does the source give for `CCCCCCc1cc2cc(-c3nnc(-c4ccccc4)o3)c(=O)oc2cc1O` here?
The activity change, negative = inhibition was -100% (active).

Which activity change, negative = inhibition does the source give for `Cc1ccccc1NC(=O)c1cc2c([nH]c1=O)CC(C)(C)CC2=O` here?
The activity change, negative = inhibition was 43%.

For `Cc1ccc(CNC(=O)C2CC(c3ccccc3[N+](=O)[O-])=NO2)o1` (configuration not stated), which activity change, negative = inhibition is on record?
Its activity change, negative = inhibition is -11.5%.

With `C/C(=N\NC(=O)Cc1ccc(Cl)cc1)c1ccccn1` as the compound, how does the activity change, negative = inhibition read?
The activity change, negative = inhibition was -98.9% (active).

For `Cc1ccc(C(=O)N2CCc3cc(CNC(=O)c4ccc(Br)cc4)ccc32)cc1`, which activity change, negative = inhibition is on record?
The activity change, negative = inhibition was -17.7%.

Which activity change, negative = inhibition does the source give for `CCCN(CCC)CCCNC(=O)Cn1ncc2c3ccccc3n(Cc3ccccc3)c2c1=O` here?
The activity change, negative = inhibition was -11.9%.

Which activity change, negative = inhibition does the source give for `CCOc1ccc(C(CC(=O)O)n2cnnn2)cc1OC` (configuration not stated) here?
The activity change, negative = inhibition was -29.4%.

With `Cc1cccc2c(=O)cc(CSc3ccccc3NC(=O)C(C)C)[nH]c12` as the compound, how does the activity change, negative = inhibition read?
Its activity change, negative = inhibition is 45.6%.

Which activity change, negative = inhibition does the source give for `Cc1nnc(SCC(=O)N2c3ccccc3C(C)(c3ccc(Cl)cc3)CC2(C)C)s1` (configuration not stated) here?
Its activity change, negative = inhibition is -74.1% (active).
